# Data as given in the supplement of paper PMC8728848.
# Only a selection was taken, and the strongest signals are over-represented in it overall.
# B1: LSL-150 (Laetiporus sulphureus), Q7Z8V1 (protein)
# chain: MTDIYIPPEGLYFRLLGFASRQVIFARNSPSPDVGLSPVNDQATDQYFSLIYGTGEHAGLYAIKSKATGKVLFSRRPAEPYVGQIDGDGRYPDNWFKIEPGKTYLSKYFRLVQPSTGTALVSRTHLQPYFWNHPQTEVFDDQYFTFLFEDHHHHHH
# Experiments:
# Test in all cases: glycan array binding signal (z-score within array); higher = stronger binding
# Conditions in all cases: glycan notation: IUPAC condensed, linker removed
# [1] = target: Fuc(a1-2)Gal(b1-3)GalNAc(a1-3)[Fuc(a1-2)]Gal(b1-4)Glc
# Method in brief: (§1)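 The binding signal is a Z-score computed within each array. Data were drawn from 3228 arrays in the Consortium for Functional Glycomics database, restricted to those with a known protein sequence. Scores were averaged over arrays of the same protein sequence at different concentrations or buffers, and over linkers, and negative values can be taken as non-binding.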
# [2] = target: Fuc(a1-2)Gal(b1-4)GlcNAc(b1-3)[Fuc(a1-3)[Gal(b1-4)]GlcNAc(b1-6)]Gal(b1-4)Glc
# Method in brief: as §1
# [3] = target: Fuc(a1-2)Gal(b1-4)[Fuc(a1-3)]GlcNAc(b1-3)[Neu5Ac(a2-6)Gal(b1-4)GlcNAc(b1-6)]Gal(b1-4)Glc
# Method in brief: as §1
# [4] = target: Fuc(a1-2)[Gal(a1-3)]Gal(b1-3)GlcNAc
# Method in brief: as §1
# [5] = target: Fuc(a1-2)[Gal(a1-3)]Gal(b1-4)GlcNAc(b1-6)GalNAc
# Method in brief: as §1
# [6] = target: Fuc(a1-2)[GalNAc(a1-3)]Gal(b1-3)GalNAc(b1-3)Gal(a1-4)Gal(b1-4)Glc
# Method in brief: as §1
# [7] = target: Gal(a1-3)Gal(b1-4)GlcNAc(b1-2)Man
# Method in brief: as §1
# [8] = target: Gal(b1-3)GlcNAc(b1-3)Gal(b1-4)GlcNAc
# Method in brief: as §1
# [9] = target: Gal(b1-4)GlcNAc(b1-3)Gal(b1-3)GalNAc
# Method in brief: as §1
# [10] = target: Gal(b1-4)GlcNAc(b1-3)Gal(b1-4)GlcNAc(b1-3)Gal(b1-4)GlcNAc(b1-2)Man(a1-3)[Gal(b1-4)GlcNAc(b1-3)Gal(b1-4)GlcNAc(b1-3)Gal(b1-4)GlcNAc(b1-2)Man(a1-6)]Man(b1-4)GlcNAc(b1-4)[Fuc(a1-6)]GlcNAc
# Method in brief: as §1
# [11] = target: Gal(b1-4)GlcNAc(b1-3)Gal(b1-4)GlcNAc(b1-3)Gal(b1-4)GlcNAc(b1-2)[Gal(b1-4)GlcNAc(b1-3)Gal(b1-4)GlcNAc(b1-3)Gal(b1-4)GlcNAc(b1-6)]Man(a1-6)[Gal(b1-4)GlcNAc(b1-3)Gal(b1-4)GlcNAc(b1-3)Gal(b1-4)GlcNAc(b1-2)Man(a1-3)]Man(b1-4)GlcNAc(b1-4)[Fuc(a1-6)]GlcNAc
# Method in brief: as §1
# [12] = target: Gal(b1-4)GlcNAc(b1-3)Gal(b1-4)GlcNAc(b1-3)Gal(b1-4)GlcNAc(b1-3)Gal(b1-4)GlcNAc(b1-2)Man(a1-3)[Gal(b1-4)GlcNAc(b1-3)Gal(b1-4)GlcNAc(b1-3)Gal(b1-4)GlcNAc(b1-3)Gal(b1-4)GlcNAc(b1-2)Man(a1-6)]Man(b1-4)GlcNAc(b1-4)GlcNAc
# Method in brief: as §1
# [13] = target: Gal(b1-4)GlcNAc(b1-3)Gal(b1-4)GlcNAc(b1-3)Gal(b1-4)GlcNAc(b1-3)Gal(b1-4)GlcNAc(b1-2)Man(a1-3)[Gal(b1-4)GlcNAc(b1-3)Gal(b1-4)GlcNAc(b1-3)Gal(b1-4)GlcNAc(b1-3)Gal(b1-4)GlcNAc(b1-2)Man(a1-6)]Man(b1-4)GlcNAc(b1-4)[Fuc(a1-6)]GlcNAc
# Method in brief: as §1
# [14] = target: Gal(b1-4)GlcNAc(b1-3)Gal(b1-4)GlcNAc(b1-3)Gal(b1-4)GlcNAc(b1-3)Gal(b1-4)GlcNAc(b1-2)[Gal(b1-4)GlcNAc(b1-3)Gal(b1-4)GlcNAc(b1-3)Gal(b1-4)GlcNAc(b1-3)Gal(b1-4)GlcNAc(b1-6)]Man(a1-6)[Gal(b1-4)GlcNAc(b1-3)Gal(b1-4)GlcNAc(b1-3)Gal(b1-4)GlcNAc(b1-3)Gal(b1-4)GlcNAc(b1-2)Man(a1-3)]Man(b1-4)GlcNAc(b1-4)[Fuc(a1-6)]GlcNAc
# Method in brief: as §1
# [15] = target: Gal(b1-4)GlcNAc(b1-3)Gal(b1-4)GlcNAc(b1-3)Gal(b1-4)GlcNAc(b1-3)Gal(b1-4)GlcNAc(b1-3)Gal(b1-4)GlcNAc(b1-2)Man(a1-3)[Gal(b1-4)GlcNAc(b1-3)Gal(b1-4)GlcNAc(b1-3)Gal(b1-4)GlcNAc(b1-3)Gal(b1-4)GlcNAc(b1-3)Gal(b1-4)GlcNAc(b1-2)Man(a1-6)]Man(b1-4)GlcNAc(b1-4)GlcNAc
# Method in brief: as §1
# [16] = target: Gal(b1-4)GlcNAc(b1-3)Gal(b1-4)GlcNAc(b1-3)Gal(b1-4)GlcNAc(b1-3)Gal(b1-4)GlcNAc(b1-3)Gal(b1-4)GlcNAc(b1-2)Man(a1-3)[Gal(b1-4)GlcNAc(b1-3)Gal(b1-4)GlcNAc(b1-3)Gal(b1-4)GlcNAc(b1-3)Gal(b1-4)GlcNAc(b1-3)Gal(b1-4)GlcNAc(b1-2)Man(a1-6)]Man(b1-4)GlcNAc(b1-4)[Fuc(a1-6)]GlcNAc
# Method in brief: as §1
# [17] = target: Gal(b1-4)GlcNAc(b1-3)Gal(b1-4)GlcNAc(b1-3)Gal(b1-4)GlcNAc(b1-3)Gal(b1-4)GlcNAc(b1-3)Gal(b1-4)GlcNAc(b1-2)[Gal(b1-4)GlcNAc(b1-3)Gal(b1-4)GlcNAc(b1-3)Gal(b1-4)GlcNAc(b1-3)Gal(b1-4)GlcNAc(b1-3)Gal(b1-4)GlcNAc(b1-6)]Man(a1-6)[Gal(b1-4)GlcNAc(b1-3)Gal(b1-4)GlcNAc(b1-3)Gal(b1-4)GlcNAc(b1-3)Gal(b1-4)GlcNAc(b1-3)Gal(b1-4)GlcNAc(b1-2)Man(a1-3)]Man(b1-4)GlcNAc(b1-4)[Fuc(a1-6)]GlcNAc
# Method in brief: as §1
# [18] = target: Gal(b1-4)GlcNAc(b1-3)Gal(b1-4)GlcNAc(b1-3)Gal(b1-4)GlcNAc(b1-3)Gal(b1-4)GlcNAc(b1-3)Gal(b1-4)GlcNAc(b1-3)Gal(b1-4)GlcNAc(b1-2)Man(a1-3)[Gal(b1-4)GlcNAc(b1-3)Gal(b1-4)GlcNAc(b1-3)Gal(b1-4)GlcNAc(b1-3)Gal(b1-4)GlcNAc(b1-3)Gal(b1-4)GlcNAc(b1-3)Gal(b1-4)GlcNAc(b1-2)Man(a1-6)]Man(b1-4)GlcNAc(b1-4)GlcNAc
# Method in brief: as §1
# [19] = target: Gal(b1-4)GlcNAc(b1-3)Gal(b1-4)GlcNAc(b1-3)[Gal(b1-4)GlcNAc(b1-3)Gal(b1-4)GlcNAc(b1-6)]GalNAc
# Method in brief: as §1
# [20] = target: Gal3S(b1-4)Glc
# Method in brief: as §1
# [21] = target: GalNAc(b1-3)Gal
# Method in brief: as §1
# [22] = target: GalNAc(b1-4)GlcNAc6S
# Method in brief: as §1
# [23] = target: Glc(a1-6)Glc(a1-6)Glc(a1-6)Glc
# Method in brief: as §1
# [24] = target: GlcNAc(b1-2)Man(a1-3)[GlcNAc(b1-2)Man(a1-6)]Man(b1-4)GlcNAc(b1-4)GlcNAc
# Method in brief: as §1
# [25] = target: GlcNAc(b1-3)Gal
# Method in brief: as §1
# [26] = target: GlcNAc(b1-3)Gal(b1-4)GlcNAc(b1-3)Gal(b1-4)GlcNAc(b1-2)Man(a1-3)[GlcNAc(b1-3)Gal(b1-4)GlcNAc(b1-3)Gal(b1-4)GlcNAc(b1-2)Man(a1-6)]Man(b1-4)GlcNAc(b1-4)GlcNAc
# Method in brief: as §1
# [27] = target: GlcNAc(b1-3)Gal(b1-4)GlcNAc(b1-3)Gal(b1-4)GlcNAc(b1-3)Gal(b1-4)GlcNAc(b1-3)Gal(b1-4)GlcNAc(b1-2)Man(a1-3)[GlcNAc(b1-3)Gal(b1-4)GlcNAc(b1-3)Gal(b1-4)GlcNAc(b1-3)Gal(b1-4)GlcNAc(b1-3)Gal(b1-4)GlcNAc(b1-2)Man(a1-6)]Man(b1-4)GlcNAc(b1-4)GlcNAc
# Method in brief: as §1
# [28] = target: GlcNAc(b1-3)Gal(b1-4)GlcNAc(b1-3)Gal(b1-4)GlcNAc(b1-3)Gal(b1-4)GlcNAc(b1-3)Gal(b1-4)GlcNAc(b1-2)[GlcNAc(b1-3)Gal(b1-4)GlcNAc(b1-3)Gal(b1-4)GlcNAc(b1-3)Gal(b1-4)GlcNAc(b1-3)Gal(b1-4)GlcNAc(b1-6)]Man(a1-6)[GlcNAc(b1-3)Gal(b1-4)GlcNAc(b1-3)Gal(b1-4)GlcNAc(b1-3)Gal(b1-4)GlcNAc(b1-3)Gal(b1-4)GlcNAc(b1-2)Man(a1-3)]Man(b1-4)GlcNAc(b1-4)[Fuc(a1-6)]GlcNAc
# Method in brief: as §1
# [29] = target: Kdn(a2-3)Gal(b1-3)GalNAc
# Method in brief: as §1
# [30] = target: Man(a1-3)[Man(a1-6)]Man
# Method in brief: as §1
binder,measurement,setting,value
B1,glycan array binding signal (z-score),[1],-0.208
same,glycan array binding signal (z-score),[2],-0.2
same,glycan array binding signal (z-score),[3],-0.204
same,glycan array binding signal (z-score),[4],-0.206
same,glycan array binding signal (z-score),[5],-0.207
same,glycan array binding signal (z-score),[6],-0.209
same,glycan array binding signal (z-score),[7],-0.208
same,glycan array binding signal (z-score),[8],-0.124
same,glycan array binding signal (z-score),[9],-0.205
same,glycan array binding signal (z-score),[10],5.23
same,glycan array binding signal (z-score),[11],5.29
same,glycan array binding signal (z-score),[12],5.88
same,glycan array binding signal (z-score),[13],6.24
same,glycan array binding signal (z-score),[14],6.23
same,glycan array binding signal (z-score),[15],5.44
same,glycan array binding signal (z-score),[16],6.16
same,glycan array binding signal (z-score),[17],6.2
same,glycan array binding signal (z-score),[18],5.13
same,glycan array binding signal (z-score),[19],0.034
same,glycan array binding signal (z-score),[20],-0.196
same,glycan array binding signal (z-score),[21],-0.207
same,glycan array binding signal (z-score),[22],-0.203
same,glycan array binding signal (z-score),[23],-0.207
same,glycan array binding signal (z-score),[24],-0.205
same,glycan array binding signal (z-score),[25],-0.195
same,glycan array binding signal (z-score),[26],0.937
same,glycan array binding signal (z-score),[27],5.26
same,glycan array binding signal (z-score),[28],7.09
same,glycan array binding signal (z-score),[29],-0.201
same,glycan array binding signal (z-score),[30],-0.2
